An excerpt weighted towards active compounds, which were near 21% of everything screened.
Pf growth 96h: P. falciparum growth inhibition at 96 hour, primary screen for plastid delayed-death inhibitors; Potency, µM (doses to about 28.7 µM), for inactives: at the top dose activity change, negative = inhibition, hits mostly inhibitors; actives 6.9% (n = 320,000); P. falciparum luciferase reporter growth, 96 h; also: potency is read from the fitted curve at half-maximal effect; % is scaled to controls: 0 for no effect and ±100 for the full control effect
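Delayed-death screen, second-generation endpoint: infected erythrocytes, 2% hematocrit, 0.05% parasitemia final; 96 hours at 37 C, 5% CO2; luciferase detection reagent; luminescence decrease equals reduced growth.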
Giardia FBPA inh: blocks Giardia fructose-bisphosphate aldolase activity; purified Giardia FBPA; Potency, µM (series often up to 59.6 µM), for the others: at the highest dose activity, negative = inhibition, usual class: inhibitors; actives 0.71% (n = 290,000); A8B2U2; also: potency is read from the fitted curve at half-maximal effect; % is scaled to controls: 0 for no effect and ±100 for the full control effect; nearly all actives have a fitted effect of over 55% in size
Target sequence (A8B2U2 whole entry, looked up): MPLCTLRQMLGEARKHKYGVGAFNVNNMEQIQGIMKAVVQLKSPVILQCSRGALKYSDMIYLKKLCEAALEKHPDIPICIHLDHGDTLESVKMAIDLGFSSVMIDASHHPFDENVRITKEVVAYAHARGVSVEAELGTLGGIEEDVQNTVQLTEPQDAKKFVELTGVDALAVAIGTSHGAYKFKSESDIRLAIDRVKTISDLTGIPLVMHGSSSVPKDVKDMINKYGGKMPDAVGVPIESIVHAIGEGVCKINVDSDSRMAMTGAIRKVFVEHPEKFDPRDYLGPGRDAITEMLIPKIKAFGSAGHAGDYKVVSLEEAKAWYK
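Giardia FBPA (40 nM reagent) was preincubated 10 min at RT with compound (up to 57.5 uM final), then substrate plus GAPDH/TPI/NAD/arsenate coupling system with diaphorase/resazurin was added; resorufin fluorescence (525/598 nm) was read after 20 min.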
Shiga toxin inh: inhibitors of Shiga toxin in Vero cells | Vero cells, Shiga toxin protein synthesis inhibition reporter | inhibition, % at 38.7 µM | actives 9.2% (n = 290,000) | AID 2315; in the data active = inhibition mostly above about 28%, no sharp cut-off; inactive = mostly below about 43%; also: 0% is about no effect
Pf growth 48h: P. falciparum growth inhibition at 48 hours (one generation) | actives 5.9% (n = 310,000) | P. falciparum luciferase growth in erythrocytes, 48 h | Potency, µM (titrated, usually from 28.7 µM), without a hit: at the highest dose activity change, negative = inhibition, hits mostly inhibitors; also: potency is read from the fitted curve at half-maximal effect; % is scaled to controls: 0 for no effect and ±100 for the full control effect
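A one-generation exposure of luciferase-tagged malaria parasites in RPMI 1640/Albumax erythrocyte culture, 37 C and 5% CO2. Inhibition is inferred from decreased luminescence after adding detection reagent.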
NS1 function inh: inhibitors of influenza NS1 protein function. AID 2326. actives 0.4% (n = 270,000). Potency, µM (titrated, usually from 46.1 µM), inactives show top-dose activity, positive = more growth; calls by dose curve; also: potency is read from the fitted curve at half-maximal effect; actives are rising curves; nearly all actives have a fitted effect of over 50% in size
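Compounds were scored for reversing the slow growth caused by influenza A NS1 in S. cerevisiae, measured by optical density at 600 nm. Assay medium contained 2% galactose at pH 6.0; NS1-free yeast of the same strain were the positive control.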
Cycloheximide cs: counter-screen for Shiga toxin inhibitors: cycloheximide protein synthesis inhibition. AID 2314. max response, %. actives 12% (n = 300,000). cell reporter, cycloheximide protein synthesis inhibition counterscreen; in the data active = max response mostly above about 13%, no sharp cut-off; inactive = mostly below about 14%; also: read at 38.3 µM for the half of the compounds with a filed dose; 0% is about no effect
* marks the source's active call; other numbers are inactive results; ? = inconclusive; / = no result given; [ ] = remark or other dose. Unless noted, calls follow the shape of the dose curve; as a rule, active = well fitted curve in the direction sought with a large enough effect; inconclusive = small, poorly fitted or top-dose-only effect, or another doubt; inactive = no such curve, though single readings can be large; an effect the other way counts as inactive or inconclusive.

SMILES	Pf growth 96h	Giardia FBPA inh	Shiga toxin inh	Pf growth 48h	NS1 function inh	Cycloheximide cs
CCOC(=O)Cc1csc(NC(=S)NC(=O)c2ccccc2)n1	34%	?	13	?	2%	3
CCN(C(=O)Cn1cnc2ccccc2c1=O)C1CCS(=O)(=O)C1 (stereo unspecified)	-11%	/	/	6%	/	/
COc1ccc(C(C(C(=O)c2ccco2)N2CCOCC2)N2CCOCC2)cc1 (stereo unspecified)	-1%	-8%	23*	16%	-10%	23*
Cc1cc(=O)oc2cc(OCC(=O)OCC(=O)NCCc3ccccc3)ccc12	-24%	2%	-2	?	-12%	1
Cc1ccc(OCC(=O)OCC(=O)NC2CC2)cc1C	8%	/	/	30%	/	/
C=CCNc1nnc(SCC(=O)N2CCC(C(N)=O)CC2)s1	?	/	/	19%	/	/
O=C(Cn1nc(C(=O)O)c2ccccc2c1=O)Nc1ccccc1C(F)(F)F	32%	2%	0	39%	10%	3
COc1ccc(C(=O)Nc2ccc(-c3ccc(C)o3)cc2)cc1S(=O)(=O)N1CCOCC1	/	0%	48	?	2%	19*
CC(C)(C)C(=O)CNS(=O)(=O)c1ccc(S(=O)(=O)NC2CC2)cc1	?	-1%	/	-7%	11%	-3
CCOC(=O)c1sc(=NC(=O)c2cccc(Br)c2)n(C)c1C	90%	/	18	109%	-2%	20*
O=C(Nc1nccs1)c1ccc2c(c1)OCO2	56%	-9%	65*	197%	-15%	20*
Clc1ccccc1-c1nccc(NCc2cccs2)n1	/	-2%	/	/	/	/
CCOC(=O)C1CCCN(S(=O)(=O)c2cc(Br)cc3c2N(C(=O)C2CC2)CC3)C1 (stereo unspecified)	36%	5%	-27	3.3µM*	-100%	2
COc1ccc(Cl)cc1C(=O)Nc1ccncc1	-19%	10%	-4	-23%	-53%	-2
CCCCc1cc(=O)oc2cc(C)cc(OC(C)C(=O)NCc3ccccn3)c12 (stereo unspecified)	?	7%	-3	?	12%	-2
Cc1ccsc1C(=O)N1CCN(C(=O)c2ccco2)CC1	-16%	/	/	-8%	/	/
CC(C)CN1CC2(CCN(C(=O)c3cccc(F)c3)CC2)C1	/	-3%	/	/	/	/
OC1OC[C@H](O)[C@@H](O)[C@H]1O (stereo partly specified)	/	4%	-7	/	/	-2
O=C(NCc1ccco1)c1ccccc1-c1nc(-c2ccccc2)no1	51%	1%	17	/	-9%	11
Cc1[nH][nH]c(=O)c1C(c1ccc(-c2ccc(Cl)cc2Cl)o1)c1c(C)[nH][nH]c1=O	?	13µM*	-12	/	1%	-5
CCOC(=O)c1c(C)[nH]c(N=Nc2ccc(C)cc2)c1C	/	-11%	71	55%	5%	31*
Cc1cccc(N2CCN(C(=O)c3c(Cl)cnn3C)CC2)c1C	3%	/	-29	3%	-30%	-3
C=CCn1c(SCC(=O)N(C(C)CC)C2CCS(=O)(=O)C2)nc2ccccc2c1=O (stereo unspecified)	5.9µM*	/	/	?	/	/
COC(=O)c1[nH]c2ccc(F)cc2c1NC(=O)CCN1CCN(C(=O)c2ccco2)CC1	?	3%	48	35%	-4%	-1
CC(C)C[C@H](NC(=O)[C@H](Cc1ccccc1)NC(=O)[C@@H]1CCCN1C(=O)[C@H](CC(=O)O)NC(=O)[C@@H]1CCC(=O)N1)C(=O)N[C@@H](CCCN=C(N)N)C(=O)N[C@@H](Cc1ccccc1)C(N)=O	/	2%	-6	/	/	6
SMILES	Pf growth 96h	Giardia FBPA inh	Shiga toxin inh	Pf growth 48h	NS1 function inh	Cycloheximide cs
COc1cccc2cc(C(=O)n3ccc(C)n3)c(=O)oc12	/	4%	-9	-8%	-12%	2
Cc1cnc(C(=O)Nc2nnc(C)s2)cn1	3%	-5%	9	23%	9%	-2
CN(Cc1cccs1)C(=O)CCc1c[nH]c2ccccc12	30%	0%	60	7%	/	16*
CC(=O)c1ccc(NC(=O)COc2ccccc2C(=O)Nc2ccc(C)cn2)cc1	79%	3%	8	5%	6%	7
CCN(CC)c1ccc(/C=N/NC(=O)c2c[nH]c3ccccc23)cc1	-13%	-1%	40*	?	-5%	35*
Cc1ccc(C(=O)NN2C(=O)C3C4C=CC(C4)[C@@H]3C2=O)cc1 (stereo partly specified)	82%	3%	33	1.9µM*	1%	12
CC(=O)Oc1ccc(-c2ccc(C(=O)OCC(=O)N(C)CC(=O)Nc3ccccc3Cl)cc2)cc1	47%	/	2	14%	-13%	-5
Cc1nc(-c2ccc(S(=O)(=O)N3CCCCCC3)cc2)cs1	-3%	3%	100*	7%	-10%	21*
N#CC1=C2SCN(c3ccccc3)CN2C(=O)CC1c1cccs1 (stereo unspecified)	25%	?	8	?	-45%	6
O=C(Cc1cccs1)NC1CCCC1	16%	0%	-10	35%	3%	-3
O=C(NCc1ccco1)C(c1ccccc1F)N(CC1CCCO1)C(=O)Cn1nnc2ccccc21 (stereo unspecified)	6%	2%	-16	-11%	0%	-4
C=CCOC(=O)C1=C[C@H](c2ccc(C(F)(F)F)cc2)[C@@H](CCCO)[C@H](OCC)O1	9.3µM*	-8%	-11	?	2%	0
Cn1c(CC(=O)Nc2ccccc2)nnc1SCC(=O)NC1=NCCS1	2.6µM*	-9%	-11	-1%	9%	-6
Cc1[nH]c2ccccc2c1C(=O)C(=O)NC1CC1	?	/	94*	49%	16%	48*
Cc1ccc(-c2nc3ccccc3o2)cc1NC(=S)NC(=O)c1cc2ccccc2o1	29%	-1%	85*	142%	?	45*
CCn1nc(C)c(/C=N/NC(=O)c2ccc3c(c2)c(C)c(C)n3Cc2ccccc2)c1C	12µM*	6%	-11	/	10%	8
Cc1oc(-c2cccc(Cl)c2)nc1CN1CCC(C(=O)NCc2ccco2)CC1	-10%	5%	50	4%	-8%	10
O=C(C1CC1)N1CCC(c2nc(-c3ccc(S(=O)(=O)NCC4CCCO4)cc3)no2)CC1 (stereo unspecified)	-18%	3%	-6	9.3µM*	-5%	-1
Cc1cnc(C(=O)N2CCc3c([nH]c4ccccc34)C2c2ccc(F)cc2)cn1 (stereo unspecified)	?	-17%	25	5.2µM*	-2%	4
CCc1ccc(-c2cn(C3CCCCC3)c(=S)[nH]2)cc1	?	-7%	65	-25%	/	18*
O=C(NCC1CCN(c2ccc(S(=O)(=O)N3CCOCC3)cc2)CC1)Nc1ccccc1	?	5%	-3	?	11%	-4
COc1ccc(CN2C(=O)c3cccnc3C2=O)cc1S(=O)(=O)N(C)c1cccc(C)c1	19%	6%	-1	17%	-4%	-3

Compound activity from PubChem.
